In PubChem BioAssay (NCI):
The panel holds about 83,000 compounds, 20% with a hit somewhere; the sample as a whole holds those more often.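 Growth was measured after 48 h exposure to one concentration of compound in 96-well plates. Values under 10 count as active.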 Activity calls are given as the source filed them.

Tests used:
Experiment in all cases: NCI-60 one-dose screen, 48 h (100 = growth as untreated, 0 = no growth, -100 = all killed)
Conditions in all cases: 10 µM unless noted
DU-145 prostate = system: DU-145 prostate
K-562 leukemia = system: K-562 leukemia
MALME-3M melanoma = system: MALME-3M melanoma
MDA-MB-231 breast = system: MDA-MB-231 breast
RXF 393 renal = system: RXF 393 renal
SF-268 CNS = system: SF-268 CNS
SF-295 CNS = system: SF-295 CNS
SF-539 CNS = system: SF-539 CNS
UACC-257 melanoma = system: UACC-257 melanoma
M14 melanoma = system: M14 melanoma
HCT-15 colon = system: HCT-15 colon
HT29 colon = system: HT29 colon
SNB-75 CNS = system: SNB-75 CNS
SNB-19 CNS = system: SNB-19 CNS
U251 CNS = system: U251 CNS
PC-3 prostate = system: PC-3 prostate
SK-MEL-5 melanoma = system: SK-MEL-5 melanoma
UACC-62 melanoma = system: UACC-62 melanoma
LOX IMVI melanoma = system: LOX IMVI melanoma
SK-MEL-28 melanoma = system: SK-MEL-28 melanoma

Measured: growth

COc1cc(C(=O)N2CCN(c3ccccc3OC)CC2)c(NC(=O)c2cnccn2)cc1OCc1ccccc1
inactive: DU-145 prostate 104% | K-562 leukemia 10.8% | MALME-3M melanoma 115% | MDA-MB-231 breast 73.1% | RXF 393 renal 113% | SF-268 CNS 114% | SF-295 CNS 97.5% | SF-539 CNS 88.9% | UACC-257 melanoma 78% | M14 melanoma 98.4% | HCT-15 colon 81.9% | HT29 colon 106% | SNB-75 CNS 102% | SNB-19 CNS 85.9% | U251 CNS 83.2% | PC-3 prostate 70.9% | SK-MEL-5 melanoma 78.4% | UACC-62 melanoma 73.3% | LOX IMVI melanoma 75.5% | SK-MEL-28 melanoma 132%

CN(C)C(CNc1oc(-c2cccc3ccccc23)nc1C#N)c1ccco1 (stereo not given)
inactive: DU-145 prostate 98.7% | K-562 leukemia 74.5% | MALME-3M melanoma 98% | MDA-MB-231 breast 107% | RXF 393 renal 99.3% | SF-268 CNS 91.4% | SF-295 CNS 90.1% | SF-539 CNS 102% | UACC-257 melanoma 98.5% | M14 melanoma 91.9% | HCT-15 colon 79.8% | HT29 colon 72.1% | SNB-75 CNS 71.5% | SNB-19 CNS 101% | U251 CNS 80.4% | PC-3 prostate 89.5% | SK-MEL-5 melanoma 91.7% | UACC-62 melanoma 91.3% | LOX IMVI melanoma 95.8% | SK-MEL-28 melanoma 96.3%

CC1CCN(CCCCCOc2ccc3oc4cc(Cl)ccc4c(=O)c3c2)CC1
inactive: DU-145 prostate 83.7% | MDA-MB-231 breast 44.3% | RXF 393 renal 52.8% | SF-268 CNS 68.1% | SF-295 CNS 78.2% | SF-539 CNS 40.6% | SNB-75 CNS 74.7% | SNB-19 CNS 80.9% | U251 CNS 54.3% | PC-3 prostate 64.3% | SK-MEL-28 melanoma 57.5%
active: K-562 leukemia 5.17% | MALME-3M melanoma 9.78% | UACC-257 melanoma -38.8% | M14 melanoma -50.1% | HCT-15 colon -16.9% | HT29 colon 5.89% | SK-MEL-5 melanoma -72.2% | UACC-62 melanoma -51% | LOX IMVI melanoma -25.6%

Cc1nnc(/N=C2\NC(=O)/C(=C/c3ccsc3)S2)s1
inactive: DU-145 prostate 98.7% | K-562 leukemia 97.4% | MALME-3M melanoma 80.8% | MDA-MB-231 breast 108% | RXF 393 renal 99.8% | SF-268 CNS 85.1% | SF-295 CNS 85.9% | SF-539 CNS 99.7% | UACC-257 melanoma 108% | M14 melanoma 92% | HCT-15 colon 88% | HT29 colon 90.6% | SNB-75 CNS 74.3% | SNB-19 CNS 100% | U251 CNS 94.6% | PC-3 prostate 89.6% | SK-MEL-5 melanoma 98.4% | UACC-62 melanoma 102% | LOX IMVI melanoma 87.7% | SK-MEL-28 melanoma 101%
